Reference: PubChem BioAssay (EPA / NIEHS)
Where “and” joins values, the source holds several entries; their conditions need not be identical. Equal values may be shown once. Records with an inconclusive call do not appear. Some structures have more than one record in an assay (separate samples or runs), and their calls can disagree. Calls of active or inactive are those of the source. The calls were made as follows, unless noted: active = hit-call score of the fitted dose curve at least 0.9, where 1 is the maximum; inconclusive = response in the unintended direction; inactive = score below 0.9.

Assays:
[1] = TOX21_p53_BLA_p4_viability: Viability Assessment in the Tox21 HCT-116 p53 Agonism Beta-lactamase Assay, Phase 4 (AID 2283597);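 also: hits lower the luminescence signal meaning cytotoxicity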
Summary of the method: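 Luminescent ATP readout (CellTiter-Glo, 30 min, room temperature) in the same wells as the p53 bla ratio. HCT116 cells were treated for 16 h at 37C with DMSO-dissolved compounds.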

[2] = target: Cellular tumor antigen p53 (Homo sapiens) (UniProt P04637); assay: TOX21_p53_BLA_p5_ratio: Tox21 HCT-116 p53 Agonism Beta-lactamase Assay, Ratio, Phase 5 (AID 2283599)
Summary of the method: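 Beta-lactamase reporter ratio (blue 460 nm over green 530 nm, 405 nm excitation) after 2 h CCF4-AM loading, in HCT-116 cells exposed 16 h at 37 C to compounds pinned at 217-fold dilution. Increases relative to DMSO baseline scored.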

[3] = TOX21_p53_BLA_p5_viability: Viability Assessment in the Tox21 HCT-116 p53 Agonism Beta-lactamase Assay, Phase 5 (AID 2283600)
Summary of the method: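 Seeded cells (4000/well) settle 5 h before compound addition. Plates then incubate 16 h at 37C, receive FRET substrate for 2 h, and finally CellTiter-Glo, with luminescence measured after a 30 min room-temperature incubation.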

[4] = target: Cellular tumor antigen p53 (Homo sapiens) (UniProt P04637); assay: TOX21_p53_BLA_p4_ratio: Tox21 HCT-116 p53 Agonism Beta-lactamase Assay, Ratio, Phase 4 (AID 2283601)
Summary of the method: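 Signal is the blue/green (460nm/530nm) ratio of cleaved versus uncleaved CCF4-AM substrate, read after 2 h substrate loading. Cells were HCT116 carrying the p53-responsive beta-lactamase reporter, dosed 16 h at 37C, 5% CO2; CellTiter-Glo measured in parallel.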

[5] = Tanguay_ZF_120hpf_MORT_legacy: (Legacy) Oregon State University Tanguay Lab 120 Hour Post-fertilization zebrafish Assay for Mortality (AID 2283633);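 as to AC50: fitted as increase in binary mortality versus DMSO negative control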
Summary of the method: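 Single dechorionated Tropical 5D embryos were held with test chemical (0.64% DMSO final) from 6 to 120 hpf at 28C under foil. Deaths at 24 or 120 hpf were recorded as binary calls, analysed for increase over DMSO controls.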

[6] = Tanguay_ZF_120hpf_YSE_legacy: (Legacy) Oregon State University Tanguay Lab 120 Hour Post-fertilization zebrafish Assay for Yolk Sac Edema (AID 2283634);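 as to AC50: actives raise the incidence of yolk sac edema above the DMSO baseline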
Summary of the method: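 Single dechorionated embryos were held in sealed plates at 28C with test chemical (0.64% DMSO final) from 6 hpf until 120 hpf. Edema of the yolk sac was then recorded as a binary endpoint; non-mortality endpoints were skipped for dead embryos.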

[7] = Tanguay_ZF_120hpf_AXIS_legacy: (Legacy) Oregon State University Tanguay Lab 120 Hour Post-fertilization zebrafish Assay for Body Axis Malformation (AID 2283635)
Summary of the method: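 Each dechorionated embryo was exposed alone from 6 hpf, with DMSO at 0.64% (vol/vol) and trimethyltin chloride 5 uM as positive control. Axis malformation was recorded at 120 hpf unless the embryo had died.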

[8] = Tanguay_ZF_120hpf_SNOU_legacy: (Legacy) Oregon State University Tanguay Lab 120 Hour Post-fertilization zebrafish Assay for Snout Malformation (AID 2283637)
Summary of the method: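 Snout malformation read as a yes/no call on brightfield images of 120 hpf larvae (Tropical 5D strain). Static exposure began at 6 hpf on dechorionated embryos in 0.64% DMSO, with gain of signal analysed versus DMSO controls.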

[9] = Tanguay_ZF_120hpf_JAW_legacy: (Legacy) Oregon State University Tanguay Lab 120 Hour Post-fertilization zebrafish Assay for Jaw Malformation (AID 2283638);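 as to AC50: active means more embryos with jaw malformation than DMSO controls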
Summary of the method: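 Wild-type 5D embryos, chorion removed at 4 hpf, dosed singly from 6 hpf; 28C static, sealed, foil-covered, to 120 hpf. Endpoint: jaw defect yes/no (brightfield); mortality excludes scoring.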

[10] = Tanguay_ZF_120hpf_OTIC_legacy: (Legacy) Oregon State University Tanguay Lab 120 Hour Post-fertilization zebrafish Assay for Otic Vesicle Malformation (AID 2283639)
Summary of the method: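 Embryos from 5D wild-type adults exposed in plates; DMSO 0.64% v/v final. Sealed, light-protected, 28C, static to 120 hpf. Otic vesicle malformation recorded as binary endpoint; gain-of-signal fitted vs DMSO.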

[11] = Tanguay_ZF_120hpf_PE_legacy: (Legacy) Oregon State University Tanguay Lab 120 Hour Post-fertilization zebrafish Assay for Pericardial Edema (AID 2283640)
Summary of the method: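 Zebrafish larvae are exposed from early development to 120 hpf at 28C, with 0.64% DMSO final. Each surviving larva receives a yes/no pericardial edema call by brightfield imaging, analysed relative to the DMSO baseline.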

[12] = Tanguay_ZF_120hpf_SOMI_legacy: (Legacy) Oregon State University Tanguay Lab 120 Hour Post-fertilization zebrafish Assay for Somite Malformation (AID 2283647)
Summary of the method: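 Somitogenesis defects are recorded as binary calls in whole larvae at 120 hpf after continuous static chemical exposure starting at 6 hpf in dechorionated 5D embryos. DMSO serves as negative control and baseline.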

[13] = Tanguay_ZF_120hpf_PFIN_legacy: (Legacy) Oregon State University Tanguay Lab 120 Hour Post-fertilization zebrafish Assay for Pectoral Fin Malformation (AID 2283648);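 also: each larva judged yes or no for fin defect by brightfield with dead larvae skipped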
Summary of the method: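 5D WT zebrafish; pronase dechorionation 4 hpf; 1 embryo/well at 6 hpf; static exposure to 120 hpf, 28C, sealed, foil-covered; final DMSO 0.64% v/v; 5 uM trimethyltin chloride positive control; fin defect scored yes/no.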

[14] = Tanguay_ZF_120hpf_PIG_legacy: (Legacy) Oregon State University Tanguay Lab 120 Hour Post-fertilization zebrafish Assay for Pigmentation Malformation (AID 2283650);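 also: dechorionated Tropical 5D zebrafish embryos exposed singly from 6 to 120 hpf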
Summary of the method: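 Pronase dechorionation at 4 hpf; embryos plated at 6 hpf, one per well; static exposure, sealed and foil-covered, 28C, to 120 hpf; pigmentation read by brightfield, binary; DMSO 0.64% baseline, 5uM trimethyltin chloride positive control.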

[15] = Tanguay_ZF_120hpf_CIRC_legacy: (Legacy) Oregon State University Tanguay Lab 120 Hour Post-fertilization zebrafish Assay for Circulatory Malformation (AID 2283651)
Summary of the method: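 Read-out: presence or absence of circulatory malformation at 120 hpf, scored by brightfield microscopy, fitted in the gain-of-signal direction against DMSO baseline. Wild-type 5D larvae were exposed from 6 hpf after enzymatic chorion removal.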

[16] = Tanguay_ZF_120hpf_BRAI_legacy: (Legacy) Oregon State University Tanguay Lab 120 Hour Post-fertilization zebrafish Assay for Brain Malformation (AID 2283641)
Summary of the method: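 Static exposure of staged wild-type embryos until 120 hpf, kept at 28C with light excluded and final DMSO of 0.64% (vol/vol). Presence or absence of brain malformation was noted under brightfield; mortality precluded scoring.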

[17] = Tanguay_ZF_120hpf_CFIN_legacy: (Legacy) Oregon State University Tanguay Lab 120 Hour Post-fertilization zebrafish Assay for Caudal Fin Malformation (AID 2283649)
Summary of the method: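 Single dechorionated 5D wild-type embryos are dosed at 6 hpf (final DMSO 0.64%) and held statically at 28C. Caudal fin malformation is recorded as present or absent at 120 hpf under brightfield, excluding dead embryos.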

[18] = read-out: solute carrier (SLC22A6), SLC22A6 (gene 9356); assay: LTEA_HepaRG_SLC22A6: Life Technologies and Expression Analysis (LTEA) Assay for solute carrier (SLC22A6) using HepaRG (AID 2283653; active = hit-call score of the fitted dose curve at least 0.9, where 1 is the maximum; inactive = score below 0.9); conditions: mRNA level, 48 h; actives raise or lower the signal
Summary of the method: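 Gene-expression endpoint in HepaRG hepatic cells: duplicate 8-point concentration-response, highest 100 uM, 48 h treatment in serum-free medium with 0.5% DMSO. SLC22A6 expression measured by qRT-PCR, normalised to ACTB/GAPDH/POLR2A.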

[19] = Tanguay_ZF_120hpf_EYE_legacy: (Legacy) Oregon State University Tanguay Lab 120 Hour Post-fertilization zebrafish Assay for Eye Malformation (AID 2283636)
Summary of the method: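 Read-out is binary presence or absence of eye malformation, scored by brightfield microscopy at 120 hpf. Single larvae were exposed from 6 hpf in embryo medium containing 0.64% DMSO, with DMSO as baseline.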

Measured: AC50

Sequence of Cellular tumor antigen p53 (Homo sapiens) (P04637 whole entry, looked up): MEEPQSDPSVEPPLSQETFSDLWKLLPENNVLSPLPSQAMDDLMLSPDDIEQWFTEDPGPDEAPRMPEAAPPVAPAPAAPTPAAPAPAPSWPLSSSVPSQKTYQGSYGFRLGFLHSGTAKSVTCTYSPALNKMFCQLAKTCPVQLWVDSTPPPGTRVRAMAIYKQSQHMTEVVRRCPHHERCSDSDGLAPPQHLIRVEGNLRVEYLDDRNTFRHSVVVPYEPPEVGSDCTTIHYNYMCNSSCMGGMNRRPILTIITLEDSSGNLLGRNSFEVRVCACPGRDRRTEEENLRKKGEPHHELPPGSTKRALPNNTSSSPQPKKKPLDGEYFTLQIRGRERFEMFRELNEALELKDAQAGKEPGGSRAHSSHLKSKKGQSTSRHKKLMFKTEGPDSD

CCCCOC(=O)C(C)Oc1ccc(Oc2ccc(C(F)(F)F)cn2)cc1 (configuration not stated)
inactive: [1] | [2] | [3] | [4] | [5] | [6] | [7] | [8] | [9] | [10] | [11] | [12] | [13] | [14] | [15]

COC(=O)c1ccc(I)cc1S(=O)(=O)NC(=O)Nc1nc(C)nc(OC)n1
inactive: [1] | [2] | [3] | [4] | [5] | [6] | [11] | [16] | [12] | [13] | [17] | [14] | [15]

Oc1ccc(C(c2ccc(O)cc2)C(Cl)(Cl)Cl)cc1
inactive: [3] | [5] | [6] | [11] | [16] | [13] | [17]
active: [1] 38.3 µM and 80.7 µM | [2] 80.8 µM and 85.1 µM | [3] 66.7 µM | [4] 64.5 µM and 82.7 µM | [8] 138 µM | [9] 117 µM | [12] 86.3 µM | [14] 202 µM | [15] 202 µM

C#C[C@]1(O)CC[C@H]2[C@@H]3CCC4=CC(=O)CC[C@@H]4[C@H]3CC[C@@]21CC
inactive: [1] | [2] | [3] | [4] | [5] | [8] | [9] | [10] | [16] | [12] | [17] | [14]

CCCCCCC(C)OC(=O)COc1nc(F)c(Cl)c(N)c1Cl (configuration not stated)
inactive: [2] | [3] | [5] | [6] | [10] | [11] | [16] | [12] | [13] | [15] | [18]
active: [1] 76.9 µM | [4] 87.2 µM

CCCCC(CC)COC(=O)c1ccccc1C(=O)O (configuration not stated)
inactive: [1] | [2] | [3] | [4] | [5] | [6] | [8] | [9] | [11] | [16] | [14] | [15]

N[C@@H](Cc1cc(I)c(Oc2ccc(O)c(I)c2)c(I)c1)C(=O)O
active: [2] 36.8 µM | [4] 34.8 µM | [5] 233 nM | [8] 0.00111 µM | [9] 0.00171 µM | [14] 0.00051 µM
inactive: [1] | [2] | [3] | [4] | [6] | [11] | [12] | [13] | [17] | [15]

CCCOC(=O)c1ccc(C(=O)OCCC)nc1
active: [5] 5380 nM | [6] 1.17 µM
inactive: [1] | [2] | [4] | [8] | [9] | [10] | [11] | [13] | [14]

C#CCOC(=O)[C@@H](C)Oc1ccc(Oc2ncc(Cl)cc2F)cc1
inactive: [1] | [2] | [3] | [4] | [5] | [6] | [7] | [8] | [9] | [10] | [11] | [12] | [14]

CCOC(=O)NCCOc1ccc(Oc2ccccc2)cc1
inactive: [1] | [2] | [3] | [4] | [5] | [6] | [19] | [8] | [9] | [10] | [11] | [16] | [13] | [17] | [14] | [15]

CC(C)CCCCCCc1ccc(O)cc1
active: [1] 25.6 µM and 34.7 µM | [2] 39.9 µM | [3] 37.2 µM | [4] 46.2 µM and 41.7 µM
inactive: [1] | [2] | [3] | [4] | [5] | [6] | [8] | [9] | [10] | [11] | [16] | [12] | [13] | [17] | [14] | [15]

CCCN(CCC)c1c([N+](=O)[O-])cc(C(F)(F)F)c(N)c1[N+](=O)[O-]
active: [1] 20.7 µM | [2] 67.5 µM | [3] 21.4 µM | [4] 44.2 µM
inactive: [5] | [6] | [8] | [9] | [10] | [11] | [16] | [12] | [13] | [17] | [14] | [15]

COc1nc(C)nc(NC(=O)NS(=O)(=O)c2ccccc2OCCCl)n1
inactive: [1] | [2] | [4]

CCN(Cc1c(F)cccc1Cl)c1c([N+](=O)[O-])cc(C(F)(F)F)cc1[N+](=O)[O-]
inactive: [2] | [3] | [4] | [5] | [6] | [7] | [8] | [9] | [10] | [11] | [12] | [13] | [17] | [14] | [15]
active: [1] 26.3 µM
